Screening results (PubChem)
Compounds with a hit are over-represented: about 19% of the library has one in this group of screens.
DT40 TDP1 CPT: growth inhibition of DT40 Tdp1-/-;hTDP1 cells with camptothecin (screen for TDP1 inhibitors). chicken DT40 Tdp1-/-;hTDP1 cells + 20 nM CPT, ATP luminescence, 48 h. Potency, µM (highest dose often 46.2 µM), for the others: at the highest dose activity change, negative = growth inhibition, hits mostly inhibitors. hit rate 12% among 420,000; note: potency is the fitted concentration of half-maximal effect; % is set by controls: 0 for no effect and ±100 for the full control effect; nearly all actives have a fitted effect of over 55% in size
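Chicken DT40 Tdp1-/- cells complemented with human TDP1, 400 cells/well, exposed to compounds plus 20 nM camptothecin for at least 48 h at 37 C; viability read as ATP content by CellTiter-Glo luminescence.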
IL1B secr inh: inflammasome signaling inhibition, IL-1 beta readout | hit rate 4.7% among 360,000 | THP-1 LPS/ATP IL-1B secretion, AlphaLISA, 16 h; stronger effect = lower value | activity change, % at 57.5 µM; in the data active = activity change below about -50%; inconclusive = mostly about -30% to -49%; note: % is set by controls: 0 for no effect and ±100 for the full control effect
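THP-1 cells pretreated 1 hr with compounds (up to 57.5 uM final), then stimulated with LPS (250 ng/mL final) plus ATP (1.25 mM final); secreted IL-1B measured by AlphaLISA after 16 hr, decreased signal indicating inhibition.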
TDP1 block: inhibitors of human tyrosyl-DNA phosphodiesterase TDP1; hit rate 0.28% among 350,000; Q9NUW8; recombinant TDP1, AlphaScreen DNA substrate cleavage; Potency, µM (top dose mostly 130 µM), inactives show at the highest dose activity change, negative = inhibition, most hits filed as inhibitors; note: potency is the fitted concentration of half-maximal effect; % is set by controls: 0 for no effect and ±100 for the full control effect; nearly all actives have a fitted effect of over 40% in size
Target sequence (Q9NUW8 whole entry, looked up): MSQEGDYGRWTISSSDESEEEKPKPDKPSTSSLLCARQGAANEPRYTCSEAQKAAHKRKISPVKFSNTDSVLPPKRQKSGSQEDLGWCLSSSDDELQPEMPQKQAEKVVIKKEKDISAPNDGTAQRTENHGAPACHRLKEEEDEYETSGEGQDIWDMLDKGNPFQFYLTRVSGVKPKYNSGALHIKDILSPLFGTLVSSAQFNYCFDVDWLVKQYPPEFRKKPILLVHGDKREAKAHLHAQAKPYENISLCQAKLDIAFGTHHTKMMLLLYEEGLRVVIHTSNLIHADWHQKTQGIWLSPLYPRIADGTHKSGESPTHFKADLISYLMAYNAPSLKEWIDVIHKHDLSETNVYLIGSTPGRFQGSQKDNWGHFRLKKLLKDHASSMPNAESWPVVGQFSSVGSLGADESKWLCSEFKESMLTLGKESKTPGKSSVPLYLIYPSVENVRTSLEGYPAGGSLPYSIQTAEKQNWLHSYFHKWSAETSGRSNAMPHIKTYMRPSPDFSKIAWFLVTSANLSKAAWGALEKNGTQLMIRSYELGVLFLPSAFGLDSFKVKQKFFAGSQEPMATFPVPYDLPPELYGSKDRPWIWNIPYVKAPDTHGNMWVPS
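Steps: enzyme plus compound, 15 min RT; add biotin/phosphotyrosine-FITC oligonucleotide (15 nM final), react 5 min; add donor/acceptor beads (10 ug/ml final), 10 min; read AlphaScreen. Tdp1 at 1 nM final.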
HepG2 tox: kills HepG2 cells in TGF-b inhibitor counter-screen. HepG2 CAGA-GFP viability, ATP luminescence, 18 h. Potency, µM (doses to about 46.1 µM), for inactives: at the top dose activity change, negative = cytotoxicity, most hits filed as cytotoxic. hit rate 0.76% among 410,000; note: potency is the fitted concentration of half-maximal effect
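CellTiter-Glo luminescence gave cytotoxicity after 18 hours at 37 degrees C. The cells were HepG2 CAGA-GFP in 1% FBS DMEM, stimulated with 500 pg/mL TGF-beta after compound addition. %Activity was normalised to no-cell wells (complete cell-killing) and DMSO (no toxicity), and curves were fitted and classified.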
TDP1 cell noCPT: qHTS for Inhibitors of human tyrosyl-DNA phosphodiesterase 1 (TDP1): qHTS in cells in absence of CPT; DT40 Tdp1-/- hTDP1 cells, no CPT, ATP luminescence, 48 h; Potency, µM (series often up to 46.2 µM), for inactives: at the top dose activity change, negative = growth inhibition, hits mostly inhibitors; hit rate 15% among 420,000; AID 686978, 2013; note: potency is the fitted concentration of half-maximal effect; % is set by controls: 0 for no effect and ±100 for the full control effect; nearly all actives have a fitted effect of over 55% in size
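No-CPT arm: Tdp1-/-;hTDP1 DT40 cells (400/well) plus compounds, incubated ≥48 hr at 37 °C. Readout CellTiter-Glo luminescence.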
TGFb inhibitor: inhibitors of TGF-b signaling | HepG2 CAGA-GFP TGF-b/SMAD3 reporter, GFP fluorescence, 18 h; TGF-beta stimulated, 500 pg/mL final | Potency, µM (titrated, usually from 46.1 µM), for inactives: at the highest dose activity, negative = inhibition, hits mostly inhibitors | hit rate 1.2% among 410,000 | AID 588855; note: potency is the fitted concentration of half-maximal effect; % is set by controls: 0 for no effect and ±100 for the full control effect; nearly all actives have a fitted effect of over 65% in size
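GFP signal (ex488/em500-530) from TGF-beta-stimulated HEPG2 CAGA-GFP cells, 500 pg/mL final, 18 h at 37 degrees C in DMEM plus 1% FBS, normalized to unstimulated and DMSO-stimulated controls.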
Starred values were filed as active, the others as inactive; ? = inconclusive; . = no result shown; [ ] = another dose, or the depositor's remark. Unless noted, calls come from the whole dose curve; as a rule, active = well fitted curve in the direction sought with a large enough effect; inconclusive = small, poorly fitted or top-dose-only effect, or another doubt; inactive = no such curve, though single readings can be large; an effect the other way counts as inactive or inconclusive.

SMILES	DT40 TDP1 CPT	IL1B secr inh	TDP1 block	HepG2 tox	TDP1 cell noCPT	TGFb inhibitor
CCCC(=O)N1CCC1(C)C(=O)Nc1scc(C)c1C#N (centres undefined)	21µM*	7	.	-13%	15µM*	-6%
Cn1c(SCC(=O)Nc2nncs2)nnc1C1CC1	-4%	-11	8.9µM*	0%	24%	-6%
CCCC(=O)C1=C(O)C(C(=O)OC)C(C)(C)CC1=Nc1ccncc1 (centres undefined)	-26%	0	0%	-10%	-12%	?
Cc1cc(-c2c(C(=O)N3CCOCC3)c(C)nn2-c2ccccc2)no1	-1%	-1	0%	-4%	-7%	1%
CN(C(=O)c1ccc2c(Cl)c3c(nc2c1)CCC3)c1ccccc1	?	-5	-1%	-27%	?	-21%
N#CCCn1cc(C(=O)O)c(-c2ccc3ccccc3c2)n1	8%	1	.	-7%	1%	-13%
CCOc1cc(/C=N/Nc2nnc(C)n2N)ccc1OC(C)=O	?	18	.	-113%	16µM*	-18%
O=C(CS(=O)(=O)c1ccccc1)Nc1ncc([N+](=O)[O-])s1	-3%	24	12%	4%	-9%	0%
CC(C)c1ccccc1-n1c(SCC(=O)c2ccc3c(c2)NC(=O)CO3)nc2ccccc2c1=O	18µM*	-29	5%	7%	23µM*	-4%
Cc1cc(C)c2nc(NNC(=O)c3cc(-c4cccs4)nc4ccccc34)sc2c1	4.6µM*	115	8%	-26%	5.2µM*	?
COCCN(C(=O)COC(=O)CNC(=O)c1cccs1)c1c(N)n(Cc2ccccc2)c(=O)[nH]c1=O	16%	5	-7%	-26%	1%	-1%
CCOC(=O)c1c(-c2ccc(OC)cc2)csc1NC(=O)CCN1C(=O)c2ccccc2C1=O	16µM*	-18	-1%	-24%	?	-2%
O=C(Cc1ccc(OCCCc2ccccc2)cc1)NO	11µM*	.	.	-23%	14µM*	5%
CS(=O)(=O)c1ccc(Nc2nc(C(N)Cc3ccc(C(F)(F)F)cc3)cs2)cc1 (centres undefined)	21µM*	-21	.	-55%	-84%	?
CC1CCC2(CC1)NC(=O)N(CC(=O)Nc1cccc(S(=O)(=O)N(C)c3ccccc3)c1)C2=O (centres undefined)	18µM*	?	.	-16%	29µM*	1%
Cc1oc(-c2cccc(Cl)c2)nc1CN1CCCC(C(=O)NCc2ccco2)C1 (centres undefined)	?	-4	1%	-33%	?	0%
COC(=O)[C@@]1(Sc2ccc(C)cc2)CC(=O)N(C(=O)C2CC2)[C@@H]1c1ccccc1	-24%	3	.	.	?	.
CCc1nn2c(=O)c(S(=O)(=O)Nc3cccc(F)c3)c(C)nc2s1	-1%	43	-2%	-2%	-10%	-5%
Cn1ncnc1SCc1cn2cccnc2n1	-2%	12	5%	-95%	-16%	0%
Cc1ccc(-c2cn3c4c(=O)n(C)c(=O)n(C)c4nc3n2-c2cccc(Cl)c2)cc1	3%	.	12%	-8%	9%	3%
CC(C)=CCc1c(O)ccc(C(=O)Cc2ccccc2)c1O	-11%	0	4%	-74%	?	?
COc1ccc(CC(=O)N2CCN(S(=O)(=O)c3cc(Cl)ccc3Cl)CC2)cc1	?	-15	0%	-3%	-25%	?
COc1ccc(Cn2c(=N)c(C(=O)NC3CCCCC3)cc3c(=O)n4ccccc4nc32)cc1	18µM*	11	1%	5%	8.2µM*	3%
COc1ccc(C2CC(c3ccccc3)Oc3c(C)ccc(C)c32)cc1 (centres undefined)	.	.	1%	-2%	.	3%
Cn1nc(C(=O)Nc2nc(-c3ccccn3)cs2)c2ccccc2c1=O	4.6µM*	17	12%	-23%	1.3µM*	-5%
SMILES	DT40 TDP1 CPT	IL1B secr inh	TDP1 block	HepG2 tox	TDP1 cell noCPT	TGFb inhibitor
CCCCn1c(N)c(N(CC(C)C)C(=O)c2ccc(OCc3c(C)noc3C)cc2)c(=O)[nH]c1=O	3%	10	5%	-11%	3%	?
Cc1nc(NS(=O)(=O)c2ccc(Cl)s2)c2c3c(sc2n1)CCCC3	?	44	1%	-20%	?	?
COC(=O)c1ccc(NC(=O)CC2C(=O)N(c3ccc(C)cc3)C(=O)N2Cc2ccc(OC)cc2)cc1 (centres undefined)	?	.	6%	-19%	?	-24%
COc1ccc(CNC(=O)C2(C)Cc3c(-c4ccc(C(N)=O)cc4)ccnc3O2)cc1OC (centres undefined)	0%	-4	.	7%	-11%	-5%
CN(C)S(=O)(=O)Oc1cccc(C(=O)Nc2ccc(Cl)c(Cl)c2)c1	7.3µM*	-88*	2%	-41%	10µM*	?
CN(C)c1ccc(-c2noc(C3CC(=O)N(c4ccc5c(c4)OCCO5)C3)n2)cc1 (centres undefined)	4.6µM*	.	3%	-10%	2.9µM*	17%
O=C(/C=C/c1ccc(OCc2ccccc2)cc1)c1cccs1	1%	.	14%[56.1 µM]	.	1%	.
O=C(Cn1cnc2c(NCc3ccccc3)ncnc21)NCC1CCCO1 (centres undefined)	-18%	24	.	2%	-18%	-2%
S=C(Nc1ccc(Oc2ccc(NC(=S)NC3CCCCC3)cc2)cc1)NC1CCCCC1	?	-2	-5%	1%	?	-2%
COc1ccc(NC(=O)CN(C)S(=O)(=O)c2ccc(C(=O)N3CCOCC3)s2)cc1	?	.	1%	-6%	-22%	-10%
O=C(Nc1cccc(F)c1)N1CCC2(CC1)CCN(C(=O)c1cccc(F)c1)CC2	-6%	.	.	.	21µM*	.
NS(=O)(=O)c1ccc(CCN2C(=O)/C(=C\c3ccc(Cl)cc3)SC2=S)cc1	6.5µM*	-85*	2%	1%	6.5µM*	-15%
CCOc1ccc2ccccc2c1C1NC(=O)N(C)C(C)=C1C(=O)OCCOC (centres undefined)	-29%	7	4%	1%	?	2%
O=C(c1ccc([N+](=O)[O-])o1)N1CCOCC1	-6%	0	1%	-56%	?	-20%
Cc1cc(C)cc(SCc2noc(C(=O)NCCN(C)C)c2C(=O)NCCN(C)C)c1	?	-16	.	-29%	15µM*	1%
CCOc1ccc(S(=O)(=O)N2CCCC2)cc1	2%	-6	5%	-3%	-5%	6%
CCOC(=O)c1scc(-c2ccc(C)cc2)c1S(=O)(=O)N1CCN(c2ccccc2)CC1	13µM*	.	6%	-8%	8.2µM*	-26%
Cc1cccc(-c2nc3c(c(SCC(=O)N4CCOCC4)n2)Cc2c(CO)cnc(C)c2O3)c1	?	?	9%	-25%	3.7µM*	-19%
C(=N\Nc1nc(N2CCOCC2)nc(N2CCOCC2)n1)/c1ccncc1	0%	8	3%	15%	-18%	-20%
CCCSS/C(CCO)=C(\C)N(C=O)Cc1cnc(C)nc1N	5.3µM*	.	.	.	3µM*	.
